WRN helicase inh-1: qHTS for Inhibitors of WRN Helicase. Bifunctional 3'-5' exonuclease/ATP-dependent helicase WRN (Homo sapiens), Q14191. WRN helicase unwinding, fluorescent forked duplex, kinetic. Potency, µM (titrated, usually from 114 µM), hits mostly inhibitors. actives 0.46% (n = 360,000); further: nearly all actives have a fitted effect of over 55% in size
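Enzyme (20 nM final) and test compound sit together 15 min at room temperature before substrate addition. Substrate is a single-forked duplex oligonucleotide (100 nM) labelled with fluorophore and quencher, with 2 mM ATP; helicase unwinding raises red fluorescence, read kinetically.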
Pol eta inh-1: qHTS for Inhibitors of Polymerase Eta. DNA polymerase eta (Homo sapiens), Q9Y253. recombinant Pol eta, fluorescent DNA replication assay. Potency, µM (doses to about 114 µM), hits mostly inhibitors. actives 1.2% (n = 390,000)
Target sequence (Q9Y253 whole entry, looked up): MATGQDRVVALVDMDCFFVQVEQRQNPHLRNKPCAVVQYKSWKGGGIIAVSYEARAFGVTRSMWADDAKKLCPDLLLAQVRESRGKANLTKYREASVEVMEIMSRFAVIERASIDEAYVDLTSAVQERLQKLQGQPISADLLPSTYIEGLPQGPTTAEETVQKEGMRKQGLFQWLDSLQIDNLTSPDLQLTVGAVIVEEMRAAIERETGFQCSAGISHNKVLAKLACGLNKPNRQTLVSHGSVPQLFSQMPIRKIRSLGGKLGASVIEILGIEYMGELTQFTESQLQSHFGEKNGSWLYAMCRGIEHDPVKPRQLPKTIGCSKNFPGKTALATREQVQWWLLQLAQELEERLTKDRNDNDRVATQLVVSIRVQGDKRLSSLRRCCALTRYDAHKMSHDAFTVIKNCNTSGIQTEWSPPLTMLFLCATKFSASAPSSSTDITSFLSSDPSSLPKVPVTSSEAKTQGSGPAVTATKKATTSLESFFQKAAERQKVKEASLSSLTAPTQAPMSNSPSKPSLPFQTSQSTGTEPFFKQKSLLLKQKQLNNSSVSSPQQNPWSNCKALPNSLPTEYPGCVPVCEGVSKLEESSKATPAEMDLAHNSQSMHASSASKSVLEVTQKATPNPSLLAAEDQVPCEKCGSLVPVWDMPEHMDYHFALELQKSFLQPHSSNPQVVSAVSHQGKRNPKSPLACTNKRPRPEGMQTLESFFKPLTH
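Fluorescent replication assay: 50 nM final substrate added after a 15 min room-temperature compound preincubation with 10 nM enzyme. Signal taken at 0 min and again at 10 min.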
Pol kappa inh-1: qHTS for Inhibitors of Polymerase Kappa | Potency, µM (highest dose often 107 µM), hits mostly inhibitors | purified Pol kappa, fluorescent DNA synthesis assay, 10 min | DNA polymerase kappa (Homo sapiens), Q9UBT6 | actives 0.53% (n = 400,000) | AID 588579, 2011
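First, compounds were pin-transferred onto 10 nM Pol kappa. After 15 min at room temperature, substrate was added to 50 nM final. Fluorescence was then measured kinetically at 0 and 10 min.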
POLB inh: qHTS Assay for Inhibitors of DNA Polymerase Beta; AID 485314, 2010; Pol beta primer extension/strand displacement, fluorescence kinetic; P06746; Potency, µM (highest dose often 114 µM), most hits filed as inhibitors; actives 1.3% (n = 340,000)
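Pol beta (10 nM) was preincubated with compound for 15 min at room temperature. The reaction was then started with 50 nM substrate and read immediately and after a further 10 min at room temperature.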
L3MBTL1 inh-1: qHTS Assay for the Inhibitors of L3MBTL1; AID 485360, 2010; Potency, µM (doses to about 57.1 µM), most hits filed as inhibitors; AlphaScreen L3MBTL1–H3K9me1 peptide binding; actives 0.66% (n = 230,000); Lethal(3)malignant brain tumor-like protein 1 (Homo sapiens), Q9Y468; further: nearly all actives have a fitted effect of over 60% in size
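Read-out is AlphaScreen signal from streptavidin donor and nickel chelate acceptor beads (10 ug/mL final each) bridging L3MBTL1 (50 nM) and biotinylated K9-monomethylated H3(1-15) peptide (75 nM), after 30 min compound exposure at room temperature.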
POLI inh: qHTS for Inhibitors of Polymerase Iota; DNA polymerase iota (Homo sapiens), Q9UNA4; Pol iota fluorescent replication assay, 10 min; Potency, µM (highest dose often 115 µM), most hits filed as inhibitors; actives 1% (n = 390,000)
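Fluorescent replication assay read twice, at 0 min and 10 min after adding 50 nM (final) substrate. Enzyme (10 nM) and compounds were first incubated 15 min at room temperature; enzyme-free buffer wells were negative controls.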
L3MBTL1 inh-2: qHTS Assay for the Inhibitors of L3MBTL1: Hit Validation; L3MBTL1 methyl-lysine binding inhibition, biochemical qHTS; shares compounds with L3MBTL1 inh-1; actives 91% (n = 500); Potency, µM, most hits filed as inhibitors; AID 540279, 2011; further: nearly all actives have a fitted effect of over 70% in size
AlphaScreen ctr2: qHTS Assay for the Inhibitors of L3MBTL1: Hit Validationin AlphaScreen Counterscreen | shares compounds with L3MBTL1 inh-1 | AlphaScreen counterscreen, signal inhibition | Potency, µM (highest dose often 57.1 µM), usual class: inhibitors | 500 tested, under 10 active | AID 602224, 2012
TbPGK inh: qHTS for inhibitors of Phosphogylcerate Kinase: Hit Validation Screen; actives 79% (n = 500); shares compounds with Pol kappa inh-1; TbPGK coupled GAPDH assay, Kinase-Glo luminescence; Potency, µM (series often up to 57.5 µM), hits mostly inhibitors; further: nearly all actives have a fitted effect of over 65% in size
POLI cherry-pick: qHTS for Inhibitors of Polymerase Iota: Confirmatory Assay for Cherry-picked Compounds | Pol iota primer extension, TAMRA/BHQ fluorescence | shares compounds with Pol kappa inh-1 | Potency, µM, usual class: inhibitors | actives 77% (n = 1,500)
Pol kappa inh-2: qHTS for Inhibitors of Polymerase Kappa: Confirmatory Assay for Cherry-picked Compounds. purified Pol-kappa, fluorescent strand-displacement substrate. Potency, µM, most hits filed as inhibitors. AID 720501, 2013. shares compounds with Pol eta inh-1. actives 76% (n = 920)
Pol eta inh-2: qHTS for Inhibitors of Polymerase Eta: Confirmatory Assay for Cherry-picked Compounds | shares compounds with Pol eta inh-1 | Pol eta primer extension, TAMRA/BHQ fluorescence, 10 min | Potency, µM, hits mostly inhibitors | actives 64% (n = 2,600) | AID 720502, 2013
WRN helicase inh-2: qHTS for Inhibitors of WRN Helicase: Confirmatory Assay for Cherry-picked Compounds; shares compounds with WRN helicase inh-1; WRN helicase DNA unwinding, fluorescence kinetic; Potency, µM (doses to about 57.1 µM), usual class: inhibitors; actives 63% (n = 610); AID 720497, 2013; further: nearly all actives have a fitted effect of over 65% in size
TO DNA binding: qHTS for Inhibitors of WRN Helicase: Thiazole Orange DNA Binding Counterscreen | shares compounds with WRN helicase inh-1 | thiazole orange DNA binding displacement, fluorescence | Potency, µM (highest dose often 57.1 µM), actives largely listed as inhibitors | actives 10% (n = 610);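 further: drop in dye fluorescence marks compound binding to DNA; nearly all actives have a fitted effect of over 60% in size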
BLM counter: qHTS for Inhibitors of WRN Helicase: BLM Helicase Counterscreen for WRN Inhibitors | AID 720503, 2013 | Recombinant BLM helicase DNA unwinding, red fluorescence | Potency, µM (highest dose often 57.1 µM), hits mostly inhibitors | shares compounds with WRN helicase inh-1 | actives 60% (n = 610); further: nearly all actives have a fitted effect of over 60% in size
A number is an active result; 0 = inactive; ? = inconclusive; - = no result shown; [ ] = dose if it differs, or a comment. Compounds with a hit are over-represented: about 2.5% of the library has one in this group of screens. The call rests on the fitted dose curve; in most records, active means well fitted curve in the direction sought with a large enough effect; inconclusive means small, poorly fitted or top-dose-only effect, or another doubt; inactive means no such curve, though single readings can be large; an effect the other way counts as inactive or inconclusive.

SMILES	WRN helicase inh-1	Pol eta inh-1	Pol kappa inh-1	POLB inh	L3MBTL1 inh-1	POLI inh	L3MBTL1 inh-2	AlphaScreen ctr2	POLI cherry-pick	Pol eta inh-2	others
CCn1c(C)c(C2=CCN(S(=O)(=O)c3ccc(C)cc3)CC2)c2ccccc21	?	0	0	0	0	?	-	-	-	-	WRN helicase inh-2=?;TO DNA binding=0;BLM counter=?
COC(=O)CCCC1=CC2=CC(=O)C(C)(OC(=O)c3cccs3)C(=O)C2=CN1C1CCCC1 (stereo not given)	0	0	0	0	-	?	-	-	-	-
O=C(O)CNc1ccccc1C(=O)O	0[11.6 µM]	20µM	0	0	22.4µM	?	2.99	0	-	60.1
O=C(Nc1cc2c(oc1=O)CCCC2=O)c1ccc(Cl)cc1	13.4µM	11.2µM	17.8µM	3.55µM	15.8µM	0	3.77	0	15	8.49	WRN helicase inh-2=19.2µM;TO DNA binding=0;BLM counter=7.64µM
Cc1c(C)n(CCC(=O)O)c2ccccc12	0	0	0	0	0	0	-	-	-	-
N#C/C(=C\c1ccc(C(=O)O)cc1)c1nc2sc3c(c2c(=O)[nH]1)CCCC3	?	20µM	?	50.1µM	22.4µM	?	10.6	0	-	30.1
NC(=O)c1ccc(NC(=O)COC(=O)/C=C/c2ccc(Br)o2)cc1	31.6µM	2.82µM	35.5µM	-	14.1µM	22.4µM	6.7	0	42.3	67.5	TbPGK inh=8.19µM;Pol kappa inh-2=?;WRN helicase inh-2=?;TO DNA binding=0;BLM counter=17.1µM
CC(=O)c1cccc(NC(=O)c2oc3c(c2C)-c2nn(Cc4ccc(Cl)cc4)cc2CC3)c1	-	0	0	0	-	0	-	-	-	-
CCc1nc2sc3ccccc3c(=O)c2c(=O)n1Cc1ccco1	56.2µM	31.6µM	50.1µM	20µM	31.6µM	15.8µM	16.8	0	?	-
CC1=NOC(=O)/C1=C\c1ccc(-c2ccc(Cl)c(C(=O)O)c2)o1	35.5µM	4.47µM	35.5µM	14.1µM	20µM	11.2µM	2.67	0	42.3	21.3	WRN helicase inh-2=19.2µM;TO DNA binding=0;BLM counter=27.1µM
O=c1cc2c(=O)oc3cc(O)c(O)oc3c2c(O)c1O	?	0.708µM	2.82µM	0.355µM	0.316µM	1.12µM	0.168	?	1.06	1.2	TbPGK inh=?;Pol kappa inh-2=0.947
COc1ccc2c(c1)c(=O)oc1c(C)c(OCc3cc(C(=O)O)oc3C)ccc12	50.1µM	14.1µM	79.4µM	35.5µM	35.5µM	35.5µM	10.6	0	?	?
COc1cccc(CNC(=O)CN2c3cccc4cccc(c34)S2(=O)=O)c1	0[11.6 µM]	14.1µM	?	-	31.6µM	44.7µM	26.7	0	-	?
Cc1ccc(CNC(=O)CN2c3cccc4cccc(c34)S2(=O)=O)cc1	0	0	0	-	0	0	-	-	-	-
O=C(O)CCc1ccc(-c2cccs2)n1CCC(=O)O	0	10µM	?	22.4µM	3.98µM	?	16.8	0	-	?
COc1ccc2nc(-n3c(O)c(C4=c5ccccc5=NC4=O)[nH]c3=S)sc2c1	25.1µM	8.91µM	?	8.91µM	3.16µM	?	3.36	?	26.7	26.9	Pol kappa inh-2=16.8
CC(C)CC(=O)Nc1ccc(C(=O)NNC(=O)C(c2ccccc2)c2ccccc2)cc1	0	0	0	0	-	0	-	-	-	-
Cc1ccc(NC(=O)CN2C(=O)S/C(=C/c3ccc(-c4cccc(C(=O)O)c4)o3)C2=O)cc1	?	5.62µM	31.6µM	11.2µM	35.5µM	25.1µM	26.7	0	-	-	TbPGK inh=11.6µM
CN(C)c1ccc(/C=N/NC(=O)CNC(=O)/C=C/c2ccccc2)cc1	0	0	0	0	-	0	-	-	-	-
Cc1cc(C(=O)COC(=O)c2cc(Cl)c(O)c(Cl)c2)c(C)n1C	50.1µM	15.8µM	79.4µM	-	28.2µM	20µM	4.74	?	-	?
Cc1cccc(C(=O)Nc2cccc(C(=O)N/N=C/c3ccccn3)c2)c1	0	0	0	0	-	?	-	-	-	-
Cc1ccc(-c2nc3c(c(=O)[nH]c(=O)n3Cc3ccccc3)n2C)o1	0[11.6 µM]	11.2µM	?	10µM	10µM	11.2µM	3.36	0	?	75.7
COc1ccc(C2C(C#N)=C(N)Oc3c2c(C)nn3-c2ccccc2)cc1Cn1nc(C)c([N+](=O)[O-])c1C (stereo not given)	0	0	0	0	0	0	-	-	-	-
Cn1cnnc1SCC(=O)Nc1ncc([N+](=O)[O-])s1	39.8µM	2.82µM	70.8µM	-	28.2µM	7.94µM	1.68	0	18.9	15.1	Pol kappa inh-2=3.36
OCC1OC(n2cnc3ncccc32)C(O)C1O (stereo not given)	0	-	-	-	-	-	-	-	-	-
CN(C)S(=O)(=O)c1cccc(NC(=O)c2cc3c(=O)n4ccccc4nc3s2)c1	0	0	0	0	0	0	-	-	-	-

High-throughput results as filed in PubChem.
